# Assay outcomes as filed in PubChem BioAssay.
# Gal4-VP16 FLuc: inhibits Gal4-VP16 luciferase reporter, ROR gamma counter-screen. Drosophila S2 Gal4-VP16 UAS-luciferase, luminescence, 20 h. Potency, µM (top dose mostly 53.6 µM), for inactives: at the top dose activity, negative = inhibition, actives largely listed as inhibitors. actives 3.5% (n = 310,000). AID 2546;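 note: Gal4-VP16 expression switched on by copper sulfate through the metallothionein promoter; potency is the fitted concentration of half-maximal effect; nearly all actives have a fitted effect of over 50% in size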
# IL-1B inflam inh: inflammasome signaling inhibition, IL-1 beta readout. activity change, % at 57.5 µM. actives 4.7% (n = 360,000). THP-1 LPS/ATP IL-1B secretion, AlphaLISA, 16 h; stronger effect = lower value; in the data active = activity change below about -50%; inconclusive = mostly about -30% to -49%
#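 Secreted IL-1B measured by AlphaLISA bead assay after 16 h compound exposure of THP-1 cells; compounds (final up to 57.5 uM) added 1 h before LPS (250 ng/mL) and ATP (1.25 mM) stimulation; lower signal means less secretion.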
# RORg inh: blocks mouse ROR gamma transcriptional activity | Drosophila S2 Gal4-RORgamma UAS-luciferase reporter, 20 h | Potency, µM (top dose mostly 53.6 µM), for inactives: at the highest dose activity change, negative = inhibition, usual class: inhibitors | actives 5.4% (n = 310,000); note: potency is the fitted concentration of half-maximal effect; nearly all actives have a fitted effect of over 60% in size
# Target sequence (P51450 whole entry, looked up, the tested form may be a part): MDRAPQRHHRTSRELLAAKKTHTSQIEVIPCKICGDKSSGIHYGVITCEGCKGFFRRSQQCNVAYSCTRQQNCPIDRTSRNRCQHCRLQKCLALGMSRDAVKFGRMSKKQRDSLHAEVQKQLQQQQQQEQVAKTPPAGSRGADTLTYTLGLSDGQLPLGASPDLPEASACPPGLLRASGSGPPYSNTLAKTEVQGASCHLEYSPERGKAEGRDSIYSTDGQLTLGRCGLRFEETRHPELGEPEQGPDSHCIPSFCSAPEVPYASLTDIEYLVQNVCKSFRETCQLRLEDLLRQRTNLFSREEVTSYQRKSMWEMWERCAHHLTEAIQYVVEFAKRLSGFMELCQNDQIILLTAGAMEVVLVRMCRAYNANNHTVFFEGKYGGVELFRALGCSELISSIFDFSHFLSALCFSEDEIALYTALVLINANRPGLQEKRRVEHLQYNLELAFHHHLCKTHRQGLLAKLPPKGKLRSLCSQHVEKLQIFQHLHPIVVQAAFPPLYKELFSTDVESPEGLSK
#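 Drosophila S2 cells stably expressing Gal4-DBD/mouse RORγ fusion under metallothionein promoter plus UAS-luciferase; compound 1 h, then 700 uM CuSO4 induction for 20 h at ambient temperature; inhibition read as reduced luminescence.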
# DT40 TDP1 CPT: growth inhibition of DT40 Tdp1-/-;hTDP1 cells with camptothecin (screen for TDP1 inhibitors); chicken DT40 Tdp1-/-;hTDP1 cells + 20 nM CPT, ATP luminescence, 48 h; Potency, µM (top dose mostly 46.2 µM), for inactives: at the highest dose activity change, negative = growth inhibition, hits mostly inhibitors; actives 12% (n = 420,000); AID 686979; note: potency is the fitted concentration of half-maximal effect; nearly all actives have a fitted effect of over 55% in size
#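 Chicken DT40 Tdp1-/- cells stably complemented with human TDP1 were seeded at 400 cells/well in medium containing 20 nM camptothecin, exposed to pin-transferred compounds, and grown at 37 °C for at least 48 hr. Viability was read as ATP luminescence.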
# TDP1 cell noCPT: qHTS for Inhibitors of human tyrosyl-DNA phosphodiesterase 1 (TDP1): qHTS in cells in absence of CPT; AID 686978, 2013; Potency, µM (highest dose often 46.2 µM), for the others: at the highest dose activity change, negative = growth inhibition, actives largely listed as inhibitors; DT40 Tdp1-/- hTDP1 cells, no CPT, ATP luminescence, 48 h; actives 15% (n = 420,000); note: potency is the fitted concentration of half-maximal effect; nearly all actives have a fitted effect of over 55% in size
#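 A cellular qHTS used chicken DT40 cells lacking endogenous Tdp1 but carrying stably transfected human TDP1. Compounds were applied without camptothecin, and cell growth kinetics were judged by ATP-dependent luminescence after ≥48 hr.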
# ELG1 DNA repair: ELG1-dependent DNA repair inhibition; HEK293T ELG1-luciferase reporter, luminescence, 16 h; DNA damage induced by 5-fluorouridine; Potency, µM (titrated, usually from 46.1 µM), without a hit: at the highest dose activity change, negative = inhibition, actives largely listed as inhibitors; actives 2.3% (n = 330,000); AID 504467; note: potency is the fitted concentration of half-maximal effect; nearly all actives have a fitted effect of over 55% in size
#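 Cells (2,000 per well) received 5-fluorouridine plus test compound or DMSO and were incubated 16 hr at 37 °C, 5% CO2. Luciferase activity was read by luminescence 30 min after ONE-Glo addition; signal suppression marked inhibition of damage-induced ELG1 function.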
# * marks the source's active call; other numbers are inactive results; i = inactive; ? = inconclusive; · = no result given; [ ] = another dose, or the depositor's remark. Shown are actives, neighbours in structure and some others; about 21% of the full set was active somewhere. Unless noted, calls come from the whole dose curve; as a rule, active = well fitted curve in the direction sought with a large enough effect; inconclusive = small, poorly fitted or top-dose-only effect, or another doubt; inactive = no such curve, though single readings can be large; an effect the other way counts as inactive or inconclusive. % is set by controls: 0 for no effect and ±100 for the full control effect.
SMILES,Gal4-VP16 FLuc,IL-1B inflam inh,RORg inh,DT40 TDP1 CPT,TDP1 cell noCPT,ELG1 DNA repair
O=C(COC(=O)CNC(=O)c1ccc(Cl)c([N+](=O)[O-])c1)NC(=O)c1ccccc1,0%,3,1%,-14%,8%,3%
COc1cc(CN2CCN(c3cccc(Cl)c3)CC2)cc(OC)c1OC,-15%,34,-29%,7.3µM*,5.8µM*,?
O=C(NC(=S)N1CCN(c2ccc(F)cc2)CC1)c1cccs1,0.56µM*,34,45µM*,?,?,-10%
COc1ccc(-n2ncc(C(C)NS(=O)(=O)c3cc(C)sc3C)c2C)cc1 (centres undefined),·,25,·,?,16µM*,·
CC(C)N1CCC(N2CCN(C3CCCCCC3)CC2CCO)CC1 (centres undefined),4%,-28,2%,?,2%,10%
c1ccc(Cc2nc3ccccc3[nH]2)cc1,2%,-2,-21%,-16%,-8%,6%
Cc1nc(SCC(=O)N2CCC(Cc3ccccc3)CC2)[nH]c(=O)c1C,·,9,·,16µM*,23µM*,3%
CN(C)c1ncnc2c1ncn2[C@H]1CN(CCN2CCOCC2)C[C@@H](CO)O1,·,-9,·,3%,-7%,·
COC(=O)c1ccc(Oc2cc(C)nc(-n3nc(C)cc3C)n2)cc1,3.2µM*,48,0.28µM*,0.73µM*,0.58µM*,?
O=C(CCCN1C(=O)C(=Cc2ccc3c(c2)OCO3)SC1=S)Nc1ccc(C(=O)O)c(O)c1,·,-1,·,?,-2%,·
COc1ccc(Cc2nc(=S)[nH][nH]2)cc1Br,?,23,7.9µM*,2%,-21%,-6%
CC(C)CC1NC(=O)N(CC(=O)Nc2cccc(Br)c2)C1=O (centres undefined),·,0,·,-6%,10%,-1%
Cc1cccnc1NC1CCCCC1,22%,-12,-27%,-4%,2%,19%
Cc1cccc(C(=O)O[C@@H]2[C@H](Cc3ccccc3)NS(=O)(=O)[C@H]3C[C@@H]4C=C[C@]23O4)c1,·,-16,·,?,23µM*,12%
Brc1ccc(-c2noc(C3CCCCC3)n2)cc1,18%,10,14%,-13%,-15%,?
Cc1ccnc(Nc2nc(-c3ccc(Cl)cc3)cs2)c1,?,5,-32%,?,21µM*,?
COC(=O)c1ccc2c(=O)n(CCCCCC(=O)NCCc3ccccc3)c(=O)[nH]c2c1,·,·,·,?,18µM*,·
Cc1cc(N2CCN(C)CC2)nc2ccc(NC(=S)NCCCN3CCc4ccccc4C3)cc12,-21%,-92*,?,?,?,?
C=C(C)Cn1c(SCC(=O)Nc2cccc(C)c2)nc2sc3c(c2c1=O)CCCC3,·,·,·,9.2µM*,13µM*,·
S=C1NCN(CCc2ccccc2)CN1Cc1ccccc1,3%,-2,5%,?,?,0%
COc1ccccc1NC(=O)CCSCCC(=O)Nc1ccccc1OC,1%,21,-6%,7%,?,-3%
Cc1ccc(C)c(Nc2nn3c(=O)c4ccc(C(=O)NCCC5=CCCCC5)cc4nc3s2)c1,·,·,·,6.5µM*,7.3µM*,·
CC1CCN(S(=O)(=O)c2ccc3c(ccc(=O)n3CC(=O)NCc3ccccc3)c2)CC1,·,·,·,-29%,?,·
O=C(N[C@@H]1CCC(=O)N(CC[C@H](Sc2ccc(Br)cc2)c2ccccc2)CC1)OCc1ccccc1,·,?,·,26µM*,18µM*,?
CCOC(=O)c1sc2nc(SC)nc(-c3ccc(Cl)cc3)c2c1N,-4%,-3,5%,21µM*,15µM*,7%
SMILES,Gal4-VP16 FLuc,IL-1B inflam inh,RORg inh,DT40 TDP1 CPT,TDP1 cell noCPT,ELG1 DNA repair
CCCCN1CC[C@H]2C=CC[C@@H](C(=O)NCc3cccnc3)[C@H]2C1=O,·,·,·,2%,5%,·
Cc1ccnc(NC(=O)CCNC(=O)c2ccc(Cl)cc2)c1,-4%,15,-28%,1%,29%,2%
CCc1cccc2c(-c3ccc(F)cc3)nc(SCC(=O)Nc3ccccc3)nc12,·,·,·,?,-25%,·
Cc1cc(C)c2nc(NC(=O)c3cc(C)on3)sc2c1,?,-10,4.5µM*,?,?,?
Cc1nn(-c2ccccc2)c(Cl)c1/C=N/NC(=O)c1ccco1,-2%,6,22%,3%,-23%,?
CCOc1c2ccc(C(=O)NCc3ccco3)cc2nn1CC,0%,8,-2%,-3%,-5%,11%
COc1ccc(N(CC(=O)Nc2cccc(N(C)S(C)(=O)=O)c2)S(=O)(=O)c2ccc(C)cc2)cc1,-2%,8,27%,?,?,?
COc1ccc(OC)c2c(C)cc(N3CCCCCC3)nc12,4%,-11,25%,?,9.2µM*,?
Cc1ccc(C(=O)N/C(=C\c2ccco2)C(=O)NCCN2CCOCC2)cc1C,3%,i,-4%,3%,0%,-4%
N#Cc1cccc(-c2cncnc2NCc2ccccc2)c1,-4%,·,22%,-8%,-17%,·
Cc1sc(NC(=S)NC(=O)CCc2ccccc2)c(C(N)=O)c1C,-9%,44,-10%,0.21µM*,0.18µM*,10%
Cc1ccc(-c2nn(-c3ccccc3)cc2CN(Cc2ccccc2)C(=O)c2ccco2)o1,-86%,?,?,?,?,18µM*
CC1(C)C2CCC1(C)C(NC(=O)/C=C/c1ccccc1)C2 (centres undefined),18µM*,-24,?,?,18µM*,?
COc1ccc(CC(N)c2csc(NC(=O)c3cc(C(C)(C)C)nn3Cc3ccccc3)n2)cc1 (centres undefined),·,-78*,·,5.8µM*,4.6µM*,·
COCCCNc1ncnc2sc(C(=O)N3CCCCC3)c(C)c12,·,·,·,-13%[9.04 µM],?,·
